PubChem BioAssay AID463173 (ICCB-Longwood Screening Facility, Harvard Medical School, 2010)
In all, about 52,000 compounds went through this assay and about 1,700 (3.3%) were called active. The sample as a whole holds a higher share of actives than the screen did. A number with no mark means an inactive call. Rule as the data show it: active = survival mostly below about 52% (no sharp cut-off); inactive = mostly above about 56%.

What follows are compounds tested on Wild type (assay: S. aureus survival, RN4220 and DeltatarO strains – OD600, teichoic acid synthesis inhibitors, primary screen (AID 463173)). Conditions: S. aureus RN4220 wild type/DeltatarO growth, OD600, 18 h, stronger effect = lower value, screened at 18.75 µg/mL (by protocol).
`Nc1ccc(N2CCN(c3ncc(C(F)(F)F)cc3Cl)CC2)c(C(F)(F)F)c1` was tested, and the survival was -14% (active). In the case of `COc1c(C)cccc1C(=O)Nc1ccc(Cl)c(-c2nc3cc(C)ccc3o2)c1`, the survival is reported as -6% (active). Work on `CCN1c2ccccc2-c2nc(SCC(=O)NCc3ccccc3)ncc2S1(=O)=O` yielded a survival of 74%. `COc1ccc(NC(=O)N2CCN(S(=O)(=O)c3ccc4c(ccn4C)c3)CC2)c(OC)c1` was tested, and the survival was 87%. For `COc1ccc(C(CC(=O)Nc2cc(OC)c(OC)c(OC)c2)N2Cc3ccccc3C2=O)cc1` (stereo not given), the survival was 65%. For `COc1ccccc1CNC(=O)c1ccc(Cn2c(SCc3ccccc3)nc3cccnc32)cc1`, the survival was 10% (active). With `CCCN(C(=O)CCc1nc(-c2ccccc2F)no1)c1ccc(CC)cc1` the survival was -2% (active). In the case of `CCOC(=O)c1cc(-c2ccccc2)n(-c2cccc(C(=O)Nc3ccc(OCC)cc3)c2)c1C`, the survival is reported as 10% (active). With `COc1ccc(CNc2nc(-c3ccco3)nn2C(=O)c2ccccc2Cl)cc1` the survival was 95%. For `CCN(C(=O)CSc1nc2ccccc2n1Cc1cc(C)ccc1C)c1ccccc1`, the survival was 72%. Compound `CCOC(=O)c1cc(S(=O)(=O)Nc2cc(F)ccc2C)[nH]n1` has a survival of 75%. Work on `O=C(c1cc(-c2ccccc2)on1)N1CCCc2ccccc21` yielded a survival of 114%. Work on `COc1ccc(-n2ccnc(NCc3cccs3)c2=O)cc1OC` yielded a survival of 80%. For `O=C(O)CCCn1c(=O)oc2ccccc21`, the survival was 99%. `CCc1ccc(OC(C)C(=O)Nc2c(C(=O)c3ccccc3)oc3ccccc23)cc1` (stereo not given) was tested, and the survival was 13% (active). Work on `Cc1ccc(NC(=O)N2CC3CCCN3c3ccccc32)cc1Cl` (stereo not given) yielded a survival of 83%. With `CCc1ccccc1N(CC)C(=O)c1c(C)oc2ncn(C)c(=O)c12` the survival was 71%. With `CCc1cccc(-n2c(C)nc3c(cnn3-c3ccc(Cl)cc3)c2=O)c1` the survival was -2% (active). Work on `C#CC(C)(CC)NC(=O)Cn1nnc(-c2ccc(OCc3ccccc3C)cc2)n1` (stereo not given) yielded a survival of 143%. In the case of `O=C(CSc1nc2ncccc2o1)Nc1cccc(C(F)(F)F)c1`, the survival is reported as -3% (active). With `O=C(CSc1ncc(CO)n1Cc1ccccc1)Nc1ccc(C(F)(F)F)cc1` the survival was 120%. With `COc1ccc(-c2csc(=Nc3ccccc3)n2CCO)cc1F` the survival was 63%. `CCOc1cccc2sc(NC(=O)c3ccc(S(=O)(=O)N4CCCc5ccccc54)cc3)nc12` gave a survival of 88%. `Cc1ccc2c(c1)c1c(c(=O)n(-c3ccccc3)c(=O)n1CC(=O)NCC1CCCO1)n2C` (stereo not given) was tested, and the survival was 72%. `O=C(O)CCC(=O)N1CCc2cc(S(=O)(=O)NCc3ccc(F)cc3)ccc21` gave a survival of 85%. Work on `Cc1ccc(NCc2cccn2-c2nnc(N3CCC(C(=O)NC(C)C)CC3)s2)cc1` yielded a survival of 121%. `Cc1cc(N2CCC(C(=O)N(CC(C)C)CC(C)C)CC2)n2nc(C)c(-c3ccc(Cl)cc3)c2n1` was tested, and the survival was 91%. `CCC(CC)N1CCN(S(=O)(=O)c2ccc(NC(C)=O)cc2)CC1` was tested, and the survival was 113%. `COC(=O)c1ccccc1NC(=O)C1=C(C)C(=O)OC12CCCCCC2` was tested, and the survival was 91%. With `CC1=C(C(=O)Nc2ccccc2)C(c2ccc(O)cc2)n2nc(SCc3ccccc3)nc2N1` (stereo not given) the survival was 115%. In the case of `CC(C)(C)OC(=O)N1CCC(c2c(C(=O)NCCN3CCc4ccccc4C3)cnn2-c2ccc(F)cc2F)CC1`, the survival is reported as 81%. Work on `Cc1ccc2[nH]c(CSc3nnc(NC(=O)c4ccc(Cl)cc4)s3)cc(=O)c2c1` yielded a survival of 71%. `CCN1CCN(c2csc3ccc(Br)cc3c2=O)CC1` was tested, and the survival was 83%. `Cc1cc(C)cc(-n2nnc(-c3nsc(NC(=O)c4ccccc4Cl)n3)c2C)c1` gave a survival of 49%. With `COc1cc(CN(C(=O)Nc2ccccc2)c2ccccn2)cc(OC)c1OC` the survival was 86%. Compound `Cc1ccc(Nc2c(-c3ccccn3)nc3ccc(Br)cn23)cc1` has a survival of 60%. Work on `COc1cccc(C2C(C(=O)Nc3ccc(Cl)cc3)=C(C)Nc3c(C(=O)Nc4ccccc4)cnn32)c1OC` (stereo not given) yielded a survival of 93%. `Cc1ccccc1Cn1c(=O)n(CCCCC(=O)NCCc2ccccc2)c(=O)c2ccccc21` showed a survival of 103%. `CCCCCCSc1ncc(C#N)c(N)n1` gave a survival of 119%. Work on `CCOC(=O)c1cnc2ccccc2c1Nc1ccc(N2CCOCC2)cc1` yielded a survival of 68%. For `COc1ccc(Nc2nc(-c3ccccc3)c3cc(Br)ccc3n2)cc1`, the survival was 37%. In the case of `COC(=O)c1scc(-c2ccc(C)cc2)c1S(=O)(=O)N1CCN(c2ccc(F)cc2)CC1`, the survival is reported as -6% (active). For `COc1ccc(NC(=O)c2nnn(CC(=O)Nc3cc(C)cc(C)c3)c2N)c(OC)c1`, the survival was 139%. `Cc1ccccc1Cn1c(=O)n(CCc2ccccc2)c(=O)c2ccccc21` was tested, and the survival was 4% (active). `Cc1cc(C)c(Cn2c(C3CC(=O)N(c4ccc(F)cc4)C3)nc3ccccc32)c(C)c1` (stereo not given) was tested, and the survival was 86%. Compound `Cc1ccc(NC(=O)COCc2cc(-c3cccs3)on2)cc1Cl` has a survival of 65%. With `Cc1ccc(CNC(=O)C2CCCCN2S(=O)(=O)c2ccc(F)cc2)cc1` (stereo not given) the survival was 91%. `NS(=O)(=O)c1ccc(CCNC(=O)CCn2c(=O)c3cccn3c3cccnc32)cc1` showed a survival of 92%. `CC1=C(C(=O)Nc2cccc(C(F)(F)F)c2)C2(CCCCCC2)OC1=O` was tested, and the survival was 0% (active). `Cc1ccc(-c2cc3ncc(C(=O)c4cc([N+](=O)[O-])ccc4O)cn3n2)cc1` was tested, and the survival was 15% (active). With `CCOC(=O)c1cc(-c2ccccc2)n(CC(=O)NC2CCC(C)CC2)c1C` (stereo not given) the survival was 81%. For `O=C(CC1N=C2c3ccccc3N=C(SCc3ccccc3F)N2C1=O)NCc1cccs1` (stereo not given), the survival was 75%. In the case of `CCn1c2ccccc2c2cc(CN3CCN(Cc4ccccc4Cl)CC3)ccc21`, the survival is reported as 1% (active). With `CC(C)Oc1ccc(CNC(=O)c2ccc3c(c2)N(C)C(=O)C2CCCCN32)cc1` (stereo not given) the survival was 10% (active). `CCc1ccc(OCC(=O)Nc2c(C(=O)c3ccccc3)oc3ccccc23)cc1` showed a survival of 65%. In the case of `O=C(Nc1c(Cl)cccc1Cl)c1cc(-c2ccc3c(c2)OCO3)on1`, the survival is reported as 82%. Work on `CCN(C(=O)CSc1nc(-c2ccccc2)no1)c1ccccc1` yielded a survival of 85%. With `Cc1ccc(-n2c(=O)c3cccnc3n2CC(=O)Nc2ccc(C)cc2Cl)cc1` the survival was 113%. Work on `Cc1ccc(C)c(C(=O)COC(=O)CCCC(=O)Nc2cc(C(F)(F)F)ccc2Cl)c1` yielded a survival of 45%. Compound `Cc1c(C(=O)Nc2ccccc2Br)oc2ccc(S(=O)(=O)N3CCCCCC3)cc12` has a survival of 83%. For `CCc1cccc(NC(=O)c2cc3c(s2)-c2ccccc2OC3)c1`, the survival was 86%. Compound `Cn1c(Cc2cccs2)nnc1SCC(=O)N1CCCc2ccccc21` has a survival of 109%. For `Cc1ccc(C2c3[nH]c4ccccc4c3CCN2C(=O)c2ccc(N(C)C)cc2)cc1` (stereo not given), the survival was 68%. `COc1cccc(-c2ccc(-c3noc(-c4ccccc4Br)n3)c(OC)n2)c1` showed a survival of 37%. `Cc1ccc(N2CC(c3nc4ccccc4n3CCC3CCCCC3)CC2=O)cc1` (stereo not given) showed a survival of 80%. With `Cc1cc(Cl)ccc1NC(=O)C1CCCN(c2nnc(C)c3c(C)n(-c4ccccc4)nc23)C1` (stereo not given) the survival was 70%. `C#CCN1C(=O)C(O)(CC(=O)c2ccc(OC)c(OC)c2)c2cc(Br)ccc21` (stereo not given) gave a survival of 111%. For `COc1cc(C(=O)Nc2ccc3nc(SCc4ccccc4)sc3c2)cc(OC)c1OC`, the survival was 86%. Work on `Cc1ccc(Sc2c(C)nn(C(=O)COc3ccc(F)cc3)c2C)cc1` yielded a survival of 85%. For `COc1ccc(C2CC(=O)c3cc(-c4nc(-c5cccc(Cl)c5)cs4)c(=O)[nH]c3C2)cc1` (stereo not given), the survival was 67%. For `CCOc1ccc(C(=O)Nc2cc(-c3nc4ccccc4s3)ccc2OC)cc1`, the survival was 163%. `CCn1nc(C)c2c(-c3ccccc3)cc(=O)n(C(C)C(=O)Nc3ccc(OC)c(OC)c3)c21` (stereo not given) showed a survival of 59%. Work on `Cc1cccc(C)c1OCCCCn1c(C2CC(=O)N(c3ccc(F)cc3)C2)nc2ccccc21` (stereo not given) yielded a survival of 34%. Compound `COc1ccc(CNC(=O)CCS(=O)(=O)c2ccc3c(c2)CC(C)N3C(=O)C2CC2)cc1` (stereo not given) has a survival of 76%. `CCOc1ccccc1NC(=O)COC(=O)CC(C)(C)CC1=NS(=O)(=O)c2ccccc2N1` showed a survival of 63%. With `COc1ccccc1Nc1sc(C(=O)c2ccc3c(c2)OCO3)c(N)c1S(=O)(=O)c1ccccc1` the survival was 83%. In the case of `Cc1ccc(CNC(=O)CSc2nc3ccccc3nc2Cc2ccc(C)cc2)cc1`, the survival is reported as 78%. `C#CCNc1nc(CC(C)C)nc2c1nnn2Cc1ccccc1` was tested, and the survival was 101%. With `CCOC(=O)c1scc(-c2ccc(C)cc2)c1S(=O)(=O)Nc1cc(Cl)ccc1OC` the survival was -6% (active). `Fc1cccc(CSc2nc(NCCc3ccccc3)c3ccccc3n2)c1` was tested, and the survival was -3% (active). `Cc1ccc(NC(=O)c2sc3ccccc3c2Cl)cc1` showed a survival of 76%. `Cc1ccc(C)c(NC(=O)CCNS(=O)(=O)c2ccc3c(c2)CCCC(=O)N3)c1` was tested, and the survival was -6% (active). With `Clc1ccc(N2CCN(c3ncnc4c3nc3n4CCCC3)CC2)cc1` the survival was 73%. `CCCCc1nn2c(=O)cc(COC(=O)c3cccc(NC(=O)c4cccc(Cl)c4)c3)nc2s1` showed a survival of 85%. With `CCC(=O)Nc1sc2c(c1C(=O)Nc1ccc(OC)cc1)CCC(C(C)(C)C)C2` (stereo not given) the survival was 2% (active). In the case of `CCOC(=O)C1CCCN(C(=O)c2ccc(-n3ccc4ccccc43)s2)C1` (stereo not given), the survival is reported as -3% (active). `O=C1CC(c2nc3ccccc3n2CCC2CCCCC2)CN1c1ccccc1Cl` (stereo not given) was tested, and the survival was 32% (active). `CCC(C)Nc1sc(S(=O)(=O)CC)nc1S(=O)(=O)c1ccc(C)cc1` (stereo not given) was tested, and the survival was 78%. With `COc1cccc(NC(=O)N(Cc2c[nH]c3ccccc23)C2CCCCC2)c1` the survival was 71%. For `CN(c1ncnc2onc(-c3cccc(Cl)c3)c12)C1CCCCC1`, the survival was -1% (active).
